High-throughput results (PubChem BioAssay)
A selection: hits, their analogues and other compounds. The true share with any hit is near 6%.
D1 agonist = Allosteric Agonists of the Human D1 Dopamine Receptor: qHTS | D(1A) dopamine receptor (Homo sapiens), P21728 | HEK293 T-REx D1 cells, calcium flux, agonist mode | activation, % at 2 µM | 1% of 360,000 active | AID 504660, 2011; in the data active = activation above about 30%; note: 0% is about no effect
Target sequence (P21728 whole entry, looked up): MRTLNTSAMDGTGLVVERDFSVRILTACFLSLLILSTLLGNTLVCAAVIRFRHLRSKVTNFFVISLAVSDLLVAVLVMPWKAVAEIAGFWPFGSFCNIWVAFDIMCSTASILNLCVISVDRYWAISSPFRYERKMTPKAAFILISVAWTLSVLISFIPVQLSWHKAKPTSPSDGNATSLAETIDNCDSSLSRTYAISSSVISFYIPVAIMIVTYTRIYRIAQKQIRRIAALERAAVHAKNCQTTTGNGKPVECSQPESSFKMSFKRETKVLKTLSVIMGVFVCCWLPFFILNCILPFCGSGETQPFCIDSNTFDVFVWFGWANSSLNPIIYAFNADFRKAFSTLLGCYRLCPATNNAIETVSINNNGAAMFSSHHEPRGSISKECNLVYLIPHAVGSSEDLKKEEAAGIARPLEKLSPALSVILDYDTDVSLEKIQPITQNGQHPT
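Inducible HEK293 T-REx D1 cells, force-coupled to calcium signalling, were plated at 4000 cells/well with tetracycline and held overnight at 30 C. After no-wash calcium dye loading, compound-evoked calcium rise over 180 s flagged agonists.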
D1 potentiator = Potentiators of Human D1 Dopamine Receptor: qHTS. D(1A) dopamine receptor (Homo sapiens), P21728. HEK293 TREx D1 cells, calcium flux, dopamine EC20 potentiation. potentiation, % at 10 µM. 0.036% of 360,000 active. AID 504651, 2011; in the data active = potentiation above about 30%; note: 0% is about no effect
D1 antagonist = Antagonist of Human D 1 Dopamine Receptor: qHTS. D(1A) dopamine receptor (Homo sapiens), P21728. HEK293 TREx D1 cells, calcium flux, dopamine EC80; active compounds read low. activity change, negative = inhibition, % at 10 µM. 3.2% of 360,000 active. AID 504652, 2011; in the data active = activity change below about -30%; note: % is set by controls: 0 for no effect and ±100 for the full control effect
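Tetracycline-induced HEK293 Trex D1 cells, force-coupled to calcium, dye-loaded; compounds added and read 180 s, then EC80 dopamine added and calcium flux tracked kinetically another 180 s.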
DRD3 antagonist = qHTS of D3 Dopamine Receptor Antagonist: qHTS | D(3) dopamine receptor (Homo sapiens), P35462 | D3R cells, DiscoveRx beta-arrestin luminescence, antagonist mode; active compounds read low | max response, negative = inhibition, % | 2.5% of 360,000 active; in the data active = max response below about -50%; inconclusive = no clear call, values can overlap the other calls; note: % is set by controls: 0 for no effect and ±100 for the full control effect
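Cells expressing the human receptor were seeded at 1500 cells/well, incubated overnight at 37 degrees C in 5% CO2, then exposed to library compounds with dopamine controls for 90 minutes at 37 degrees C before luminescent detection.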
D3 ag = qHTS of D3 Dopamine Receptor Agonist: qHTS. D3R DiscoveRx beta-arrestin cells, luminescence, 90 min. max activation, %. AID 652048, 2013. D(3) dopamine receptor (Homo sapiens), P35462. 0.58% of 410,000 active; in the data active = max activation above about 30%; note: 0% is about no effect
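Agonist mode: compounds and dopamine controls were applied to plated cells for 90 min at 37 degrees C after an overnight attachment at 1500 cells/well. Luminescent read-out followed 30 - 60 minutes at room temperature with DiscoveRx detection reagent.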
An asterisk follows results filed as active; ? = inconclusive; · = no result given.

SMILES	D1 agonist	D1 potentiator	D1 antagonist	DRD3 antagonist	D3 ag
CC(C)NC(=O)C1(C)CSCC(=O)N1C1CCN(Cc2ccccc2)CC1 (stereo unspecified)	·	·	·	-63.6*	-20.7
O=C(Nc1ccc(S(=O)(=O)NCc2ccccc2)cc1)Nc1ccc2c(c1)OCO2	8.0	-9.9	-40.2*	?	-12.5
CCOc1cccc2sc(N(CCN(C)C)C(=O)c3ccc4c(c3)OCCO4)nc12	7.4	-4.1	-15.7	-66.4*	-18.6
C=CCNc1ncnc2c1ncn2[C@H]1CN(Cc2cccs2)C[C@@H](CO)O1	·	·	·	-9.1	-7.8
Cc1cc(C)cc(OCC(=O)OCc2nnc(-c3ccccc3)o2)c1	3.8	-3.5	-10.9	3.3	1.2
Cn1c(=O)[nH]c(=O)c2c1nc(N1CCNCC1)n2Cc1ccccc1	-2.4	-0.1	-1.1	-17.2	2.7
O=c1cc(O)c2sc3nc(-c4ccccc4)cc(C(F)(F)F)c3c2[nH]1	56.2*	-7.9	-2.4	0.0	1.5
COc1ccccc1CCN1CCCC(CN(C)C(=O)c2ccoc2)C1 (stereo unspecified)	1.3	-5.3	-12.7	?	-13.0
N#C/C(=C(/O)c1ccc(Br)s1)c1nc2ccccc2[nH]1	4.0	-6.8	-44.7*	-26.8	2.6
CSC1=NCCN1S(=O)(=O)c1ccc(NC(C)=O)cc1	1.1	-4.5	8.4	18.1	4.4
COc1ccccc1C(=O)Nc1ccnn1C1CCN(C)CC1	2.4	2.1	0.9	2.1	-0.2
COc1ccc(S(=O)(=O)N2CCCC(C(=O)N3CCN(Cc4ccccc4)CC3)C2)cc1Cl (stereo unspecified)	·	·	·	-21.4	0.7
CC1(c2cccc(Br)c2)NC(=O)N(CC(=O)NC2CCCCC2)C1=O (stereo unspecified)	0.3	-1.9	-33.6*	5.8	-20.2
CN1c2ccccc2C(O)=C(C(=S)Nc2ccc(Cl)cc2)S1(=O)=O	4.5	-5.4	-17.0	-87.2*	3.9
COc1ccc(C(C(=O)NC2CCCC2)n2c(C3CCN(C(C)=O)CC3)nc3ccccc32)cc1 (stereo unspecified)	·	·	·	-50.2*	-7.6
c1ccc(-c2ccccc2OCCOCCN2CCOCC2)cc1	3.9	-4.0	1.3	0.0	-2.9
COC(=O)CC1C(=O)NCCN1C(=S)Nc1cccc(C)c1 (stereo unspecified)	3.2	-4.5	25.1	-5.6	-2.0
COc1cc(C(=O)NNC(=O)C2CC=CCC2C(=O)O)cc(OC)c1OC (stereo unspecified)	2.7	-4.5	-9.5	-9.6	-2.8
COC(=O)c1cc(CNC(=O)c2ccc(S(=O)(=O)N(C)c3ccccc3)cc2)ccc1OC	1.4	-21.0	-68.1*	49.0	0.5
Cc1cccc(/C=N/NC(=O)c2ccc(NC(=O)c3ccc(F)cc3)cc2)n1	-3.5	-8.3	-51.0*	-2.7	1.6
Cc1ccc(NC(=O)Nc2cccs2)cc1	11.2	-4.0	-13.0	?	-6.9
COc1cc(Nc2nc3c(S(=O)(=O)c4ccccc4)nnn3c3ccc(Cl)cc23)cc(OC)c1	1.4	-4.6	10.8	·	-5.7
COc1ccc(C(=O)O)cc1NC(=S)NC(=O)Cc1ccc(Cl)cc1	11.2	10.2	14.5	-3.0	1.7
COc1cc(C(O)c2nc(-c3ccc(N(C)C)cc3)cs2)ccc1F (stereo unspecified)	·	·	·	16.5	0.3
Cn1c(=O)[nH]c(=O)c2c1nc(N1CCNCC1)n2Cc1cccc2ccccc12	1.4	-1.5	12.0	-79.7*	-5.7
SMILES	D1 agonist	D1 potentiator	D1 antagonist	DRD3 antagonist	D3 ag
CC1CCN(S(=O)(=O)c2ccc(C(=O)N3CCOCC3)cc2)CC1	-0.1	-6.2	-35.3*	-9.1	3.5
O=C(NCCCN1CCN(c2ccc(F)cc2)CC1)c1ccc2nc(Cc3ccccc3)oc2c1	25.6	-3.9	-38.4*	·	-22.3
Cn1nc(C(=O)Nc2nc(-c3ccc(F)cc3)cs2)ccc1=O	7.8	-0.3	-0.6	52.3	5.0
CC1CN(c2ccc([N+](=O)[O-])c(NCCOc3ccccc3)c2)CCN1 (stereo unspecified)	32.4*	-9.6	-20.0	?	-14.0
CCc1ccc(NC(=S)N(CCN2CCCCC2)Cc2ccco2)cc1	4.8	3.0	-14.5	-67.8*	-36.0
Cc1ccc(/C=C/C(=O)Nc2ccc3nc(N4CCC(C)CC4)cc(C)c3c2)cc1	4.2	-1.1	5.0	·	-8.4
Fc1ccc(C2=NN(c3ccccc3)C(c3ccco3)C2)cc1 (stereo unspecified)	4.0	-1.6	8.2	-18.2	-0.8
COc1ccc(-c2nn3c(=O)cc(CN4CCN(C(=O)Nc5ccc(C)c(Cl)c5)CC4)nc3s2)cc1	-0.9	-3.4	-13.7	·	9.3
